KAT2A inh = inhibitors of human GCN5L2 histone acetyltransferase; Q92830; GCN5L2 HAT assay, ThioGlo1 CoA-SH fluorescence; Potency, µM (doses to about 58.9 µM), for the others: at the highest dose activity change, negative = inhibition, hits mostly inhibitors; hit rate 0.21% among 390,000; AID 504327
Target sequence (Q92830 whole entry, looked up): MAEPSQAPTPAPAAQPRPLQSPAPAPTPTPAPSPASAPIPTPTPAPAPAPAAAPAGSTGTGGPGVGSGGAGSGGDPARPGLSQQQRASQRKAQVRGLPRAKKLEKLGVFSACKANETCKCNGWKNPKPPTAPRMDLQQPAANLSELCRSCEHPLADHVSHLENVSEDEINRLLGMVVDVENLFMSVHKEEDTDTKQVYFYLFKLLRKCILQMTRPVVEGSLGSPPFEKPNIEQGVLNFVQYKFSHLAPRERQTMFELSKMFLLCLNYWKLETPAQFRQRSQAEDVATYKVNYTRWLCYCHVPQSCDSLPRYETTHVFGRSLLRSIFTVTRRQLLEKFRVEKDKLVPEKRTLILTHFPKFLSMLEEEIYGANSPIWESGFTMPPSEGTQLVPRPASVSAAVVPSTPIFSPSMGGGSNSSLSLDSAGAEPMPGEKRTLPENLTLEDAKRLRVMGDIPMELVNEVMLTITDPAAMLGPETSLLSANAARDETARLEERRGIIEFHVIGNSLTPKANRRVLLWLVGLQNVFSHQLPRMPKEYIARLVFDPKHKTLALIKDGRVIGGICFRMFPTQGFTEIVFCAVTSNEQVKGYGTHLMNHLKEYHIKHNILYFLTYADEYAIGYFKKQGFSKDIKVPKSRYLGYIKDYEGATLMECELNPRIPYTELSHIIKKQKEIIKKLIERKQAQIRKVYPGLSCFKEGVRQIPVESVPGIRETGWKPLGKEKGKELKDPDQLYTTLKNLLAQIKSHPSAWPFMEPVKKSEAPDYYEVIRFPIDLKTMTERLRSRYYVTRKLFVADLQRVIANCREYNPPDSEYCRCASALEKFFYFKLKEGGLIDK
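Titration-based screen in which CoA formation is detected via maleimide probe ThioGlo1 (50uM) turning fluorescent on thiol reaction; substrates H3(1-25) 75uM and acetyl-CoA 70uM, GCN5L2 20nM, 20 min incubation at room temperature.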
TDP1 cell CPT = DT40-hTDP1 cell growth loss with CPT; chicken DT40 Tdp1-/-;hTDP1 cells + 20 nM CPT, ATP luminescence, 48 h; Potency, µM (doses to about 46.2 µM), without a hit: top-dose activity change, negative = growth inhibition, actives largely listed as inhibitors; hit rate 12% among 420,000; AID 686979; further: nearly all actives have a fitted effect of over 55% in size
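Chicken DT40 Tdp1-/- cells stably complemented with human TDP1 were seeded at 400 cells/well in medium containing 20 nM camptothecin, exposed to pin-transferred compounds, and grown at 37 °C for at least 48 hr. Viability was read as ATP luminescence.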
PLK1 PBD block = inhibitors of human PLK1 polo-box domain binding. P53350. Plk1 PBD binding of FITC phosphopeptide, fluorescence polarization. Potency, µM, without a hit: max response, negative = inhibition, most hits filed as inhibitors. hit rate 2.8% among 360,000. AID 720504; further: series mostly up to about 57 µM; nearly all actives have a fitted effect of over 65% in size
TDP1 inh = blocks human tyrosyl-DNA phosphodiesterase 1; Q9NUW8; recombinant TDP1, AlphaScreen DNA substrate cleavage; Potency, µM (titrated, usually from 130 µM), without a hit: at the top dose activity change, negative = inhibition, usual class: inhibitors; hit rate 0.28% among 350,000; further: nearly all actives have a fitted effect of over 40% in size
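Recombinant E. coli-expressed Tdp1 (1 nM) preincubated with compound 15 min at RT, then 5'-biotin/3'-phosphotyrosine-FITC DNA substrate (15 nM) added for 5 min. AlphaScreen beads (10 ug/ml) added, 10 min RT; tyrosine-FITC cleavage read as signal loss.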
DT40 TDP1 no CPT = qHTS for Inhibitors of human tyrosyl-DNA phosphodiesterase 1 (TDP1): qHTS in cells in absence of CPT | Potency, µM (top dose mostly 46.2 µM), for inactives: at the highest dose activity change, negative = growth inhibition, hits mostly inhibitors | DT40 Tdp1-/- hTDP1 cells, no CPT, ATP luminescence, 48 h | AID 686978, 2013 | hit rate 15% among 420,000; further: nearly all actives have a fitted effect of over 55% in size
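Readout: luminescence from CellTiter-Glo after 30 min in the dark at RT. Cells: DT40 Tdp1-/- with stable hTDP1, 400/well. Exposure: compounds alone, ≥48 hr, 37 °C.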
VDR inhibitor = blocks the human vitamin D receptor | hit rate 0.93% among 400,000 | P11473 | VDR-SRC2-3 peptide fluorescence polarization, 2 h | AID 504847 | Potency, µM, without a hit: max response, negative = inhibition, actives largely listed as inhibitors
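Measured by FP: displacement of SRC2-3 coactivator peptide from VDR by library compounds, following a two-hour ambient incubation.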
* hit, by the source's call. Compounds with a hit are over-represented: about 18% of the library has one in this group of screens. The call rests on the fitted dose curve; in most records, active means well fitted curve in the direction sought with a large enough effect; inconclusive means small, poorly fitted or top-dose-only effect, or another doubt; inactive means no such curve, though single readings can be large; an effect the other way counts as inactive or inconclusive. On the % scale 0 is the no-effect control and ±100 the full control effect; potency means the concentration at half of the fitted maximal effect.

Results for O=C(NCc1ccc(F)cc1)c1cc2sccc2n1Cc1ccc(F)cc1 ?
KAT2A inh: -9%; TDP1 inh: 2%

What do the screens show for `C=CCSC1=C(C#N)C(c2ccccc2C)CC(=O)N1` (stereo not drawn)?
KAT2A inh: -27%; TDP1 cell CPT: -9%; PLK1 PBD block: -21%; TDP1 inh: -5%; DT40 TDP1 no CPT: -26%; VDR inhibitor: -1%

What do the screens show for `Cc1ccc(CN2CCSc3ccc(C(=O)Nc4ccc(F)cc4F)cc32)cc1`?
KAT2A inh: -2%; TDP1 cell CPT: 16µM*; TDP1 inh: 1%; DT40 TDP1 no CPT: inconclusive; VDR inhibitor: -15%

How did Oc1nc(Nc2ccccc2)sc1/C=C1\C=Nc2ccccc21 do in these assays?
KAT2A inh: -15%; TDP1 cell CPT: -26%; PLK1 PBD block: -1%; TDP1 inh: 5%; DT40 TDP1 no CPT: -30%; VDR inhibitor: -8%

Results for Cc1cccc(NC(NC(=O)Cc2ccccc2)C(Cl)(Cl)Cl)c1 (stereo not drawn) ?
KAT2A inh: 2%; TDP1 cell CPT: 18µM*; PLK1 PBD block: -9%; TDP1 inh: 3%; DT40 TDP1 no CPT: 21µM*; VDR inhibitor: -12%

What do the screens show for `CCSc1nc2ccccc2n1C(=O)/C=C\c1ccc(OC)c(OC)c1`?
KAT2A inh: -14%; TDP1 cell CPT: 4.6µM*; PLK1 PBD block: -2%; TDP1 inh: 2%; DT40 TDP1 no CPT: 5.2µM*; VDR inhibitor: 50µM*

What do the screens show for `COc1ccc(CCN2C(=NC(C)=O)SC3CS(=O)(=O)CC32)cc1OC` (stereo not drawn)?
KAT2A inh: 2%; TDP1 cell CPT: 1%; PLK1 PBD block: -4%; DT40 TDP1 no CPT: 3%; VDR inhibitor: -1%

How did COc1ccc(CCNc2nc(-c3ccc(F)cc3)c(CC(=O)O)s2)cc1OC do in these assays?
KAT2A inh: -6%; TDP1 cell CPT: 15µM*; PLK1 PBD block: 8.4µM*; TDP1 inh: 12%; DT40 TDP1 no CPT: 26µM*; VDR inhibitor: 79µM*

How did O=C(c1ccc(-c2cccc(Cl)c2)o1)N1CCN(c2ccc([N+](=O)[O-])cc2)CC1 do in these assays?
KAT2A inh: 10%; TDP1 cell CPT: inconclusive; PLK1 PBD block: 27µM*; TDP1 inh: 3%; DT40 TDP1 no CPT: 21µM*; VDR inhibitor: inconclusive

Results for COc1ccccc1CNC(=O)C(=O)NCC1CCCN1S(=O)(=O)c1cccs1 (stereo not drawn) ?
KAT2A inh: 0%; TDP1 cell CPT: inconclusive; PLK1 PBD block: -7%; TDP1 inh: 1%; DT40 TDP1 no CPT: inconclusive; VDR inhibitor: -5%

What do the screens show for `CCCOc1cccc(C(=O)N(Cc2ccc(C)o2)C2CCS(=O)(=O)C2)c1` (stereo not drawn)?
KAT2A inh: 3%; TDP1 cell CPT: inconclusive; TDP1 inh: 0%; DT40 TDP1 no CPT: inconclusive; VDR inhibitor: 6%

How did COC(=O)N/N=C/c1ccccc1OCCOc1ccc(OC)cc1 do in these assays?
KAT2A inh: -6%; TDP1 cell CPT: -92%; PLK1 PBD block: -5%; TDP1 inh: 8%; DT40 TDP1 no CPT: 16µM*; VDR inhibitor: -18%

What do the screens show for `CCc1nc(N2CCN(C(=O)c3ccco3)CC2)c2oc3ccccc3c2n1`?
KAT2A inh: 1%; TDP1 cell CPT: 21µM*; PLK1 PBD block: -10%; TDP1 inh: 7%; DT40 TDP1 no CPT: 21µM*; VDR inhibitor: -1%

What do the screens show for `CCOC(=O)C1(Cc2cccc(Cl)c2)CCCN(C(=O)c2cc(C)n(C)n2)C1` (stereo not drawn)?
KAT2A inh: -4%; TDP1 cell CPT: inconclusive; PLK1 PBD block: -11%; TDP1 inh: 3%; DT40 TDP1 no CPT: inconclusive; VDR inhibitor: -3%

How did Cc1csc2ncnc(N3CCN(C(=S)Nc4ccc(F)cc4F)CC3)c12 do in these assays?
KAT2A inh: -5%; TDP1 cell CPT: inconclusive; PLK1 PBD block: 0%; TDP1 inh: 4%; DT40 TDP1 no CPT: 15µM*; VDR inhibitor: -12%

Results for O=C(O)c1ccc(S(=O)(=O)NCc2cccnc2)cc1 ?
KAT2A inh: 21%; TDP1 cell CPT: 7%; PLK1 PBD block: 2%; DT40 TDP1 no CPT: -1%; VDR inhibitor: -9%

How did Cc1ccc(NC(=O)CN(C)C(=O)COc2cccc3cccnc23)cc1 do in these assays?
KAT2A inh: -2%; TDP1 cell CPT: 3.7µM*; PLK1 PBD block: -3%; TDP1 inh: -1%; DT40 TDP1 no CPT: 2.9µM*; VDR inhibitor: -6%

Results for CCCCN(CCCC)Cc1ccc(C(=O)NN)o1 ?
KAT2A inh: 3%; TDP1 cell CPT: 12%; PLK1 PBD block: 2%; TDP1 inh: 1%; DT40 TDP1 no CPT: -7%; VDR inhibitor: -13%

Results for Cc1nc(N2CCN(S(=O)(=O)c3ccccc3C#N)CC2)c2c(-c3cccs3)csc2n1 ?
KAT2A inh: -9%; TDP1 cell CPT: inconclusive; PLK1 PBD block: -4%; TDP1 inh: 0%; DT40 TDP1 no CPT: 21µM*; VDR inhibitor: -23%

What do the screens show for `Cc1ccc2c(c1)COc1c3ccc(C(=O)N4CCCCC4)cc3nn1-2`?
KAT2A inh: -16%; TDP1 cell CPT: 21µM*; PLK1 PBD block: 5%; TDP1 inh: 5%; DT40 TDP1 no CPT: 26µM*; VDR inhibitor: -1%

What do the screens show for `COc1ccc2c(C=Nc3c(C)n(C)n(-c4ccccc4)c3=O)c(O)n(Cc3ccco3)c(=O)c2c1`?
KAT2A inh: -4%; TDP1 cell CPT: 18µM*; PLK1 PBD block: inconclusive; TDP1 inh: 3%; DT40 TDP1 no CPT: inconclusive; VDR inhibitor: 12%

How did c1ccc(-c2nc(N3CCCCC3)nc3ccccc23)cc1 do in these assays?
KAT2A inh: -8%; TDP1 cell CPT: -23%; PLK1 PBD block: 1%; TDP1 inh: -2%; DT40 TDP1 no CPT: 10%; VDR inhibitor: 14%

How did COc1cccc(Nc2ncc3nc(C)c(=O)n(Cc4cccs4)c3n2)c1 do in these assays?
KAT2A inh: inconclusive; TDP1 cell CPT: -4%; DT40 TDP1 no CPT: 2%; VDR inhibitor: 7%
